According to PubChem BioAssay (EPA / NIEHS):
“And” between values parts separate entries of the source, which are not always exact repeats. Equal values may be shown once. Results filed as inconclusive are left out. Where a structure was tested more than once in an assay, its records may differ in their call. The source made the active and inactive calls. The calls were made as follows: active = hit-call score of the fitted dose curve at least 0.9, where 1 is the maximum; inconclusive = response in the unintended direction; inactive = score below 0.9.

Tested on: not listed separately
Experiment: TOX21_p53_BLA_p2_viability: Viability Assessment in the Tox21 HCT-116 p53 Agonism Beta-lactamase Assay, Phase 2 (AID 2283591);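 also: compound exposure lasted 16 h at 37 °C; actives lower the ATP signal meaning cytotoxicity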
Summary of the method: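 HCT116 p53-bla cells, 4000/well, dosed after 5 h plating (217-fold dilution of DMSO stocks) and incubated 16 h at 37C. Viability taken as cellular ATP by CellTiter-Glo luminescence after 30 min RT; signal loss marks cytotoxicity.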

| SMILES | outcome | AC50 |
| --- | --- | --- |
| O=C(CCCN1CCC(O)(c2ccc(Cl)cc2)CC1)c1ccc(F)cc1 | inactive |  |
| CCCCc1oc2ccccc2c1C(=O)c1cc(I)c(OCCN(CC)CC)c(I)c1 | inactive | 59.9 µM (active) |
| O=C(c1ccccc1)c1ccccc1 | inactive |  |

Biological target: Cellular tumor antigen p53 (Homo sapiens) (UniProt P04637)
Experiment: TOX21_p53_BLA_p2_ratio: Tox21 HCT-116 p53 Agonism Beta-lactamase Assay, Ratio, Phase 2 (AID 2283592)
Summary of the method: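 DMSO-normalized, positive-direction endpoint derived from the 460 nm/530 nm FRET ratio in HCT116 p53 beta-lactamase reporter cells exposed 16 h at 37C and loaded with CCF4-AM for 2 h.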

Cellular tumor antigen p53 (Homo sapiens), sequence (P04637 whole entry, looked up): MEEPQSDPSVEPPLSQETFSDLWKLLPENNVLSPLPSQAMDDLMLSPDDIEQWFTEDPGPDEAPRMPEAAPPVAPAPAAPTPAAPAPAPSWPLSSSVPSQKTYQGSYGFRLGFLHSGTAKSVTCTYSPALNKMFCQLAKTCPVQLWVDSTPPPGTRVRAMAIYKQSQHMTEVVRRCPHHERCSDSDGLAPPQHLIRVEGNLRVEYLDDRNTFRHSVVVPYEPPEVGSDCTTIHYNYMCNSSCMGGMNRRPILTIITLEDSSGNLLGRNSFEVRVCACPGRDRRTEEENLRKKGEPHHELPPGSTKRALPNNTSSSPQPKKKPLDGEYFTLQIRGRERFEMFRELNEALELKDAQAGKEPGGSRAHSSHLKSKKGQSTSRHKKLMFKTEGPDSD

| SMILES | outcome |
| --- | --- |
| O=C(CCCN1CCC(O)(c2ccc(Cl)cc2)CC1)c1ccc(F)cc1 | inactive |
| CCCCc1oc2ccccc2c1C(=O)c1cc(I)c(OCCN(CC)CC)c(I)c1 | inactive |
| O=C(c1ccccc1)c1ccccc1 | inactive |

Tested on: not listed separately
Experiment: TOX21_p53_BLA_p3_viability: Viability Assessment in the Tox21 HCT-116 p53 Agonism Beta-lactamase Assay, Phase 3 (AID 2283593);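 also: cells exposed to compound for 16 h before reading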
Summary of the method: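 HCT116 cells, 4000/well, dosed 5 h after plating by pin transfer (217-fold dilution from DMSO stock) and incubated 16 h at 37C, 5% CO2. Viability read as ATP luminescence with CellTiter-Glo after 30 min at room temperature.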

| SMILES | outcome | AC50 |
| --- | --- | --- |
| O=C(CCCN1CCC(O)(c2ccc(Cl)cc2)CC1)c1ccc(F)cc1 | inactive |  |
| CCCCc1oc2ccccc2c1C(=O)c1cc(I)c(OCCN(CC)CC)c(I)c1 | inactive | 32.3 µM (active) and 51.8 µM (active) |
| CN(C)CCOC(c1ccccc1)c1ccccc1 | inactive |  |
| O=C(c1ccccc1)c1ccccc1 | inactive |  |
